# Measured values published in the supplement of paper PMC10849652.
# Of roughly 7,900 targets only a part is listed; those with a hit were picked by preference. About 0.6% of all pairs of compound and target were hits. Values without a mark were called inactive.
# What was measured:
# Test in all cases: log2 fold change, soluble protein after heating vs DMSO (PISA); higher = thermal stabilisation; K562 cells, 10 uM, 30 min; active = over 0.2 and 3.5 SD of the protein, either way, in both replicates (recomputed)
# [1] = compound: C#Cc1cccc(Nc2ncnc3cc(OCCOC)c(OCCOC)cc23)c1 [erlotinib]
# How it was run: (§1)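 K562 cells at 2×10^6 cells/mL were treated for 30 min with 10 μM compound, and aliquots were heated for 3 min over 48°C-58°C before pooling. Extraction used PBS with 0.5% NP-40 at 4°C, and soluble protein was the supernatant after 21,000xg for 90 min, measured by TMTpro 16plex LC-MS/MS with channel sums equalised. Thermal stability values, relative to control samples and from duplicates, are log2 fold changes.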
# [2] = compound: C/C(=N\NC(=O)C1=CC(=CC=C1)S(=O)(=O)N2CCOCC2)/C3=C(C=CC(=C3)Cl)O
# How it was run: as §1
# [3] = compound: C1=CC(=C(C=C1Cl)C2=NC3=NC=CN=C3C(=N2)NC4=CC=NC=C4)F
# How it was run: as §1
# [4] = compound: C1=CC(=CC=C1C2=NC3=C(N2)C=C(C=C3)C(=O)N)OC4=CC=C(C=C4)Cl
# How it was run: as §1
# [5] = compound: C1=CC2=C(C=CC(=C2)/C=C\3/C(=O)NC(=NCC4=CC=CS4)S3)N=C1
# How it was run: as §1
# [6] = compound: C1=CC2=NC=CN=C2C=C1/C=C/3\C(=O)NC(=O)S3
# How it was run: as §1
# [7] = compound: C1=CC=C(C=C1)C2=NC(=C(N2)C3=CC=NC=C3)C4=CC(=C(C=C4)Cl)O
# How it was run: as §1
# [8] = compound: C1=CC=C2C(=C1)C3=NNC4=CC=CC(=C43)C2=O
# How it was run: as §1
# [9] = compound: C1CCN(C1)C(=O)NC2=CC=CC(=C2)NC3=NC=C(C(=N3)NCCC4=CN=CN4)Br
# How it was run: as §1
# [10] = compound: C1CN(CCC1(CC2=CC=C(C=C2)Cl)N)C3=NC=NC4=C3C=CN4
# How it was run: as §1
# UniProt Q8N8J7, sequence (Q8N8J7 whole entry, looked up): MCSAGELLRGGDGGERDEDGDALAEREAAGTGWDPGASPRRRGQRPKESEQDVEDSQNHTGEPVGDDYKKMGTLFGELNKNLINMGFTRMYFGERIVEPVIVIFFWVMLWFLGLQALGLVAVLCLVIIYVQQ
# UniProt Q9P2D6, sequence (Q9P2D6 whole entry, looked up): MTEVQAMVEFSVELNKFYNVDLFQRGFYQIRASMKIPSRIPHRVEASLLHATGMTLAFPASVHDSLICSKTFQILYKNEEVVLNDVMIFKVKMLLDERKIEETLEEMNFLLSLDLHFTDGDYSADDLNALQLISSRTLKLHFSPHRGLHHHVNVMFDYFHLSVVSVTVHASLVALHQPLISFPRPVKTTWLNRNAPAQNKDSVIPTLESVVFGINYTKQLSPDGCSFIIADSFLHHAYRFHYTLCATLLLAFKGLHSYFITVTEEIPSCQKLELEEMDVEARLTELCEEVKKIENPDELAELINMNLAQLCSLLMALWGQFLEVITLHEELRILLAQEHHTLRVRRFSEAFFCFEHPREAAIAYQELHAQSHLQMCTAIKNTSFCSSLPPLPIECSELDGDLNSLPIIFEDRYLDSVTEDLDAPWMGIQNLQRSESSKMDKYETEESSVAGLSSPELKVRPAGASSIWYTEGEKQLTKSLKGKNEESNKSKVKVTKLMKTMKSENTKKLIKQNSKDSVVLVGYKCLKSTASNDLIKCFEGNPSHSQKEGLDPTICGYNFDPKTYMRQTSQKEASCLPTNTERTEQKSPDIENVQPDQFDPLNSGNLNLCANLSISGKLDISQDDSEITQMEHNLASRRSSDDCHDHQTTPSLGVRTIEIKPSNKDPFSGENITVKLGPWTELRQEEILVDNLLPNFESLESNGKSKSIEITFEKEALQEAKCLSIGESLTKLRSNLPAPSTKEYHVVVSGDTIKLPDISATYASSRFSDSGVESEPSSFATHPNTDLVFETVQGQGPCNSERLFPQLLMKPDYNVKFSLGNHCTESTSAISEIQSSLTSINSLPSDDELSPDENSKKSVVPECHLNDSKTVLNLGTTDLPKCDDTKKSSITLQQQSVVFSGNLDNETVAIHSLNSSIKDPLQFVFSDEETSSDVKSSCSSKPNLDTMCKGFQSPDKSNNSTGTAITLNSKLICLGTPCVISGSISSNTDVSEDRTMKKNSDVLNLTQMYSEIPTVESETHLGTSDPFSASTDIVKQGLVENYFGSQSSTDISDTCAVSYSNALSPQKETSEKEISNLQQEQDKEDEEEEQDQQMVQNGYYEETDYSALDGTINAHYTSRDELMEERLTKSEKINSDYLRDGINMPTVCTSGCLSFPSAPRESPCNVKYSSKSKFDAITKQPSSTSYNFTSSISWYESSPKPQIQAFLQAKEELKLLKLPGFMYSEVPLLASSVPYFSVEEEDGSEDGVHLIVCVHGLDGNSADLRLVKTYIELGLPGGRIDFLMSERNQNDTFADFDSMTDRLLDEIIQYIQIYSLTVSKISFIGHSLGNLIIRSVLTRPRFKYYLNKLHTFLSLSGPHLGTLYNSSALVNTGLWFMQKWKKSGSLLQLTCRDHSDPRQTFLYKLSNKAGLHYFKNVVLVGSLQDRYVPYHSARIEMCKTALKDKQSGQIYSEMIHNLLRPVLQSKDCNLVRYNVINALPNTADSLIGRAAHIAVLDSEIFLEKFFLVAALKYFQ
# UniProt Q86YN1, sequence (Q86YN1 whole entry, looked up): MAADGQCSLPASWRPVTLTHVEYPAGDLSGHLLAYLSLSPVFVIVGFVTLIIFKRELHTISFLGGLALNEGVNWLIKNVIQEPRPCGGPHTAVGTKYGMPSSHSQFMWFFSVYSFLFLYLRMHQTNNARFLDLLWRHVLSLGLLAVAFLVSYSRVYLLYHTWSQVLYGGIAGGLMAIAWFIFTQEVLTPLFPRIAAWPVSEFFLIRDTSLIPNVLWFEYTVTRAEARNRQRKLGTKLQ
# UniProt P17844, sequence (P17844 whole entry, looked up): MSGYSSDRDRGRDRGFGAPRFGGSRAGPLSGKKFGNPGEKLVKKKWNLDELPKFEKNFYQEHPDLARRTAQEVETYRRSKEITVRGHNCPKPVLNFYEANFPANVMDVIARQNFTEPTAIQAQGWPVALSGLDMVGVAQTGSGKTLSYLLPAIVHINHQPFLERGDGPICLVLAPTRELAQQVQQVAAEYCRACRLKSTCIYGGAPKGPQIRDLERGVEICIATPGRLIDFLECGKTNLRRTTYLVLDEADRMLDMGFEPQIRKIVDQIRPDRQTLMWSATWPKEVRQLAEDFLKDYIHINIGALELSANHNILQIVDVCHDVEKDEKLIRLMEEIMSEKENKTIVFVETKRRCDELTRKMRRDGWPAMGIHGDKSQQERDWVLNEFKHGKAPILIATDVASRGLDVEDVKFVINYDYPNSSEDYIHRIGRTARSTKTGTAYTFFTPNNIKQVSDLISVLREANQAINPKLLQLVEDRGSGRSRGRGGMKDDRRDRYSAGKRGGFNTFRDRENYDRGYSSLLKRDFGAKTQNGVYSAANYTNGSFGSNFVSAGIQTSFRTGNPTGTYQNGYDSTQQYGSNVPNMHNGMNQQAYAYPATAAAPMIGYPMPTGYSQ
# UniProt Q2TBE0, sequence (Q2TBE0 whole entry, looked up): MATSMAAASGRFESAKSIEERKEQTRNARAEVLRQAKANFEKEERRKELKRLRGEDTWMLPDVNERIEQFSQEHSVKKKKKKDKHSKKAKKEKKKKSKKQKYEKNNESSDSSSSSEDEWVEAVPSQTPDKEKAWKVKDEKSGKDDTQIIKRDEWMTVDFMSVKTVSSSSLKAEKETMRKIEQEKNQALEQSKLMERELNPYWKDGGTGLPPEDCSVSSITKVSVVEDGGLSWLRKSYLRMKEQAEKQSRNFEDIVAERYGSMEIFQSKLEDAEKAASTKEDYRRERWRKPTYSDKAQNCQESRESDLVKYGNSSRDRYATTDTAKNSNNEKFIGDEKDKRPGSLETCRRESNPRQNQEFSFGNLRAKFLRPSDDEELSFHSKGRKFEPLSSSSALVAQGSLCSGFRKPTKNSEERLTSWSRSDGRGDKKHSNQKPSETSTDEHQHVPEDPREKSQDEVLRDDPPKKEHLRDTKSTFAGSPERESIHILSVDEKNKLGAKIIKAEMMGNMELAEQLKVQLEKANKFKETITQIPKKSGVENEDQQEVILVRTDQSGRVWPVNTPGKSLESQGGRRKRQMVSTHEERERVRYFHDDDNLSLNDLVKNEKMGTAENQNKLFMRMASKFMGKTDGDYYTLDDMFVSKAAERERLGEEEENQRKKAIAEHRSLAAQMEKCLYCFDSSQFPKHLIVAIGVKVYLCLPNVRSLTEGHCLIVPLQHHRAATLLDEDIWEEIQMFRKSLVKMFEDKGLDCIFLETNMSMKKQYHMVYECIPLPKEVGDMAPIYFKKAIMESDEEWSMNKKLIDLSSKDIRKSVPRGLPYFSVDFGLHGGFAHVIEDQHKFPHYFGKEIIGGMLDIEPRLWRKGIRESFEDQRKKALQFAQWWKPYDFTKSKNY
# UniProt P25774, sequence (P25774 whole entry, looked up): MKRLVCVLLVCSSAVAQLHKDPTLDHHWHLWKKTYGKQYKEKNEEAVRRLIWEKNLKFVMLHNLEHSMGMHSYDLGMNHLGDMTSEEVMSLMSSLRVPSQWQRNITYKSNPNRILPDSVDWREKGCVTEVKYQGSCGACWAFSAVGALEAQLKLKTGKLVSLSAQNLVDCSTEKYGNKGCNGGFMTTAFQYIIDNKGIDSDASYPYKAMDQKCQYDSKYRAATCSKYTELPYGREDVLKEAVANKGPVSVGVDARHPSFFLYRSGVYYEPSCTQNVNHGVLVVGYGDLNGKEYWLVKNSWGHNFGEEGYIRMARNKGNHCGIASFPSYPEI
# UniProt Q6UX07, sequence (Q6UX07 whole entry, looked up): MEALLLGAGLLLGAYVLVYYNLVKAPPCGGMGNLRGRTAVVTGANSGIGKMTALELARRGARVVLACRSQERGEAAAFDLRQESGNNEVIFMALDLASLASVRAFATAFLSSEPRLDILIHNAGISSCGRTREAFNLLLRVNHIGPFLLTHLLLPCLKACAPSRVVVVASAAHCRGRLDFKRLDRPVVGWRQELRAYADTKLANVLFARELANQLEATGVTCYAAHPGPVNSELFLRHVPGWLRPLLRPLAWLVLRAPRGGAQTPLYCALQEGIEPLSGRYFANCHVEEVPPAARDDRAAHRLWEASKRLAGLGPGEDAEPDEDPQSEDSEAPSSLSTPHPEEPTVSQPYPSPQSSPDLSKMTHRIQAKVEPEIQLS
# UniProt P18074, sequence (P18074 whole entry, looked up): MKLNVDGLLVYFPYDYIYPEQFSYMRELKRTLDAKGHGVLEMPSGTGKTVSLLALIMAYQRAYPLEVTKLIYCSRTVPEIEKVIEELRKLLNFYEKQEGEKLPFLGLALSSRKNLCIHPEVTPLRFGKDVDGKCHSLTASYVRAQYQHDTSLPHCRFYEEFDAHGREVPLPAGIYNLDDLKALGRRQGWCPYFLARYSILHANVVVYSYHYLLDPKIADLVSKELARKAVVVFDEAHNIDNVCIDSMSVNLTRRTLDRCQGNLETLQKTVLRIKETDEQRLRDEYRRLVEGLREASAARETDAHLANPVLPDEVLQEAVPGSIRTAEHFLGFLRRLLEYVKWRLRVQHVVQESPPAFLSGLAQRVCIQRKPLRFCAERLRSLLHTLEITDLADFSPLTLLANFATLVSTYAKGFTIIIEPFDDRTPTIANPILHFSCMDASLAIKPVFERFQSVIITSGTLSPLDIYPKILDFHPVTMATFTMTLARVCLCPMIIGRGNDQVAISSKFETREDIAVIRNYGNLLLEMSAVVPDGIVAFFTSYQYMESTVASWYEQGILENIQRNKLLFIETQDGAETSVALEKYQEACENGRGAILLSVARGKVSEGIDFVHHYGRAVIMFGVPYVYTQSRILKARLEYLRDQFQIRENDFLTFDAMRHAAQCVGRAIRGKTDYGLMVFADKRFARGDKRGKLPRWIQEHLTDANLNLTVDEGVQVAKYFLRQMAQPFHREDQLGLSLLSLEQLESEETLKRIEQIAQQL
# UniProt Q6P3W2, sequence (Q6P3W2 whole entry, looked up): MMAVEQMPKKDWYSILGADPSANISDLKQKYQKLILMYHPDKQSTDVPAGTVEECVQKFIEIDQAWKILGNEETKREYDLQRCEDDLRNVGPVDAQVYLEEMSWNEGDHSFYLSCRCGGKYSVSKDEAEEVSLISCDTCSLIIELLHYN
Target,log2 fold change [1],log2 fold change [2],log2 fold change [3],log2 fold change [4],log2 fold change [5],log2 fold change [6],log2 fold change [7],log2 fold change [8],log2 fold change [9],log2 fold change [10]
DDX11 (UniProt Q96FC9),0.019,-0.041,0.087,0.005,0.029,0.034,0.215,-0.027,0.032,0.072
EXOC5 (UniProt O00471),0.054,0.092,-0.002,-0.044,0.01,0,-0.006,0.015,0.004,-0.015
DTNBP1 (UniProt Q96EV8),0.016,0.028,0.038,0.03,0.028,-0.038,-0.043,-0.043,-0.009,0.002
DDX5 (UniProt P17844),0.13,0.101,0.072,0,-0.003,-0.046,0.059,-0.032,-0.061,-0.127
ERCC2 (UniProt P18074),0.04,0.049,0.2,0.033,0.041,-0.051,0.014,-0.054,-0.005,0.036
DBR1 (UniProt Q9UK59),0.031,0.042,-0.052,0.025,-0.033,0.002,0.069,0.006,-0.026,0.044
CYFIP1 (UniProt Q7L576),-0.016,0.066,0.07,0.018,0.002,0.026,0.003,-0.016,0.005,0.059
DCAF13 (UniProt Q9NV06),-0.085,-0.172,-0.441,0.079,-0.114,-0.05,-0.034,-0.047,0.044,-0.094
EPHX2 (UniProt E5RI53),,,0.037,,,-0.082,,,,
EPHB4 (UniProt P54760),,,,,,,-0.151,,,
DOP1A (UniProt Q5JWR5),0.177,,0.009,-0.152,,0.035,,,,
CTNNBL1 (UniProt Q8WYA6),,,,,,-0.032,,,,
F2RL3 (UniProt Q96RI0),-0.056,0.026,,-0.083,0.039,,-0.052,-0.12,-0.161,0.065
DCP2 (UniProt Q8IU60),,0.176,-0.117,,-0.118,,0.021,-0.073,-0.134,-0.064
DDB1 isoform 2 (UniProt Q16531),,,0.017,,,0.205,,,,
DOLPP1 (UniProt Q86YN1),0.049,0.039,,0.009,-0.165,0.074,0.17,0.011,-0.088,0.001
FAM118A (UniProt Q9NWS6),,0.005,0.098,,0.083,0.089,-0.365,0.212,0.084,0.078
EEF1D isoform 3 (UniProt P29692),-0.009,,,0.009,,,,,-0.16,-0.087
EEF2K (UniProt O00418),-0.064,,-0.137,-0.024,,,0.027,,,
DNAL1 (UniProt Q4LDG9),,-0.034,0.053,,-0.07,-0.654 (active),-0.113,0.091,,
DNAJB1 (UniProt M0R128),,,,,,-0.105,,,0.142,0.133
DENND1A isoform 6 (UniProt Q8TEH3),,,,,,-0.328,,,-0.315,-0.034
DNAJC24 (UniProt Q6P3W2),-0.114,,0.123,0.062,,-0.053,-0.084,,-0.047,-0.158
ELMO1 (UniProt Q92556),0.111,,-0.079,-0.001,,0.037,-0.308,,,

Target,log2 fold change [1],log2 fold change [2],log2 fold change [3],log2 fold change [4],log2 fold change [5],log2 fold change [6],log2 fold change [7],log2 fold change [8],log2 fold change [9],log2 fold change [10]
ENTR1 (UniProt Q96C92),-0.015,,,0.043,,,,,,
CWF19L2 (UniProt Q2TBE0),0.004,0.056,,0.038,0.03,,-0.132,-0.014,0.017,-0.04
DERPC (UniProt P0CG12),0.197,,,-0.346,,0.078,-0.034,,,
ENTPD7 (UniProt Q9NQZ7),0.096,,-0.028,-0.181,,0.063,,,-0.042,0.037
CTSS (UniProt P25774),,,,,,,-0.215,,0.144,0.545
EDRF1 (UniProt Q3B7T1),0.066,,-0.038,-0.119,,-0.017,-0.033,,,
EIF4G3 isoform 3 (UniProt O43432),0.047,0.01,,-0.083,0.041,-0.046,-0.028,0.071,-0.049,-0.125
DHRS13 (UniProt Q6UX07),0.014,0.043,,-0.006,0.037,,0.073,0.047,-0.009,0.065
FAM241A (UniProt Q8N8J7),-0.012,-0.005,,0.044,-0.076,0.043,-0.014,0.012,0.016,0.045
DNM2 isoform 4 (UniProt P50570),0.042,,0.084,-0.128,,0.261,-0.008,,,
DLK1 (UniProt P80370),,,0.028,,,,,,,
DNAH10 (UniProt Q8IVF4),0.325,,0.251,-0.187,,-0.054,,,-0.052,0.137
EID1 (UniProt Q9Y6B2),-0.17,,-0.425,0.137,,,,,0.092,0.029
FAM135A (UniProt Q9P2D6),0.033,,0.07,-0.116,,,,,,
"DDX46, A0A0C4DG89",,,0.174,,,,,,,
FADS1 (UniProt F5GYH4),,,,,,0.155,,,0.057,0.002
DCAF4 (UniProt Q8WV16),,,0.009,,,,-0.15,,,
DHPS (UniProt M0R1T2),,,,,,0.099,,,,
EIF4G1 (UniProt Q04637),,0.171,,,0.018,,,-0.356,-0.301,-0.425
EHBP1 (UniProt Q8NDI1),,-0.012,,,0.086,,,0.095,-0.132,0.033
ERF (UniProt P50548),-0.448,,0.127,-0.036,,,,,0.058,0.13
FAM193B (UniProt Q96PV7),,-0.127,-0.311,,-0.085,0.068,,-0.101,-0.133,-0.483
FAM160A2 isoform 2 (UniProt Q8N612),,,0.2,,,-0.012,-0.134,,-0.071,0.027
DNAH5 (UniProt Q8TE73),0.014,,0.036,0.001,,-0.005,-0.067,,0.084,0.095
